{"source": "ChEMBL document CHEMBL1201862", "about": "“PubChem BioAssay data set” (2004)", "note": "The whole screen tested about 400,000 compounds, of which about 2,100 (0.53%) were called active. Another 14% or so got no clear call; they are omitted. How the calls were made is not given here. Many of the other results were omitted from the sample, so actives are more common in it than they were."}
{"molecular_target": "Ataxin-2 (Homo sapiens) (UniProt Q99700)", "sequence (Q99700 whole entry)": "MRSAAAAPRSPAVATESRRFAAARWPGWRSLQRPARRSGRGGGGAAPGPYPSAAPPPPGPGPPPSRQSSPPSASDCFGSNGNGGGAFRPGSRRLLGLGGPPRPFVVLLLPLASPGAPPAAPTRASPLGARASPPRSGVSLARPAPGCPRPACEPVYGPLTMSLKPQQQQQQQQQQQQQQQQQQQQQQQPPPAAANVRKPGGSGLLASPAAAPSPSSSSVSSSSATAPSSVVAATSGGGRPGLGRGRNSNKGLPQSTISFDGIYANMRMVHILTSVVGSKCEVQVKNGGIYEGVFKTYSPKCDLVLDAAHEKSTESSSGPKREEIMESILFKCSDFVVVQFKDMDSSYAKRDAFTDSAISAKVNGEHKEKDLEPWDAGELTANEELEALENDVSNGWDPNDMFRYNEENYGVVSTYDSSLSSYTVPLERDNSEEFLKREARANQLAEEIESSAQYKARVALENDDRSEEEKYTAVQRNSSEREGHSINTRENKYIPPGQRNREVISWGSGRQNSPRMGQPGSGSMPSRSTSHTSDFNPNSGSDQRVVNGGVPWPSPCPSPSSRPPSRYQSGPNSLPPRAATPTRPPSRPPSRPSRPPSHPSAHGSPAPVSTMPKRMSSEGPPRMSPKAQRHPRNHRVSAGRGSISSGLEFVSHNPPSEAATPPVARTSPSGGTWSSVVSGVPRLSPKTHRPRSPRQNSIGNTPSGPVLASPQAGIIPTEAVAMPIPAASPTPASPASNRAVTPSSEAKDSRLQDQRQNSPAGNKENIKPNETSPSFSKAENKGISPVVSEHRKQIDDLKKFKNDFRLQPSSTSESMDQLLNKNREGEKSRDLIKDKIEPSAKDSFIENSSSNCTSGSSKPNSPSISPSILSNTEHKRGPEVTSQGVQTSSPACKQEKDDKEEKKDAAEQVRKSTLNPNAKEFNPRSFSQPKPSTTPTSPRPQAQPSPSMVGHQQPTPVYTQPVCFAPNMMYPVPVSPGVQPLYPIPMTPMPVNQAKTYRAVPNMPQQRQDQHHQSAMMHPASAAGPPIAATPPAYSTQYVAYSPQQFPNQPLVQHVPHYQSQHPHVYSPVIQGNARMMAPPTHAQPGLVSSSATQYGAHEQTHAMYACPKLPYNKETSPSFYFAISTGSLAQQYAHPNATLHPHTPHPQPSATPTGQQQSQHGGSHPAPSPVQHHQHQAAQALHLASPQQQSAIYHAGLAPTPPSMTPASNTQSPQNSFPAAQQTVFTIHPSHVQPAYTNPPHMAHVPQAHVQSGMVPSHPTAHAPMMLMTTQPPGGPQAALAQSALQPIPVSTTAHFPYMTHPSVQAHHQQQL", "test": "qHTS for Inhibitors of ATXN expression.", "format": "functional"}
{"smiles": "CCOC(=O)COc1nc(-c2ccco2)cc(-c2ccco2)c1C#N", "Potency": "inactive"}
{"smiles": "COC(C(=O)N/N=C(\\C)CC(=O)Nc1ccc(N(C)C)cc1)c1ccccc1", "note": "(stereo unspecified)", "Potency": "31.6 µM (active)"}
{"smiles": "CC(C)CCNC(=O)c1cc2c(=O)n3ccccc3nc2s1", "Potency": "inactive"}
{"smiles": "CCn1c(O)c(N=NC(S)=NCC2CCCO2)c2ccccc21", "note": "(stereo unspecified)", "Potency": "8.91 µM (active)"}
{"smiles": "CCc1nnc(NS(=O)(=O)c2ccc(N/C=C/C(=O)c3ccc(C)cc3)cc2)s1", "Potency": "inactive"}
{"smiles": "Cc1cc(C(=O)N/N=C/c2cc(Br)ccc2OC(=O)c2ccccc2Cl)[nH]n1", "Potency": "inactive"}
{"smiles": "Cc1cccc(C2=NN(c3ccc(Br)cc3)[C@@H](C(=O)N3CCOC3=O)[C@@H]2c2ccc(Cl)cc2)c1", "Potency": "inactive"}
{"smiles": "COc1ccc(C2C=C(c3ccc(Cl)cc3)Nc3nc(NC(=O)CCC(=O)O)nn32)cc1", "note": "(stereo unspecified)", "Potency": "inactive"}
{"smiles": "O=C(N/N=C/c1sc(N2CCOCC2)nc1-c1ccccc1)c1cccc(S(=O)(=O)N2CCCC2)c1", "Potency": "inactive"}
{"smiles": "CN1CCc2c(sc(NC(=O)c3ccc(S(=O)(=O)N4CCCCCC4)cc3)c2C(N)=O)C1", "Potency": "inactive"}
{"smiles": "Cn1sc2ccccc2c1=O", "Potency": "28.2 µM (active)"}
{"smiles": "Cc1c(C)c2cc(Cl)c(O)c(CN(C)C)c2oc1=O", "Potency": "inactive"}
{"smiles": "C=Cc1ccc(Cn2c(C(=O)O)c(CNC3CCCC3)c3ccc(C)cc32)cc1", "Potency": "44.7 µM (active)"}
{"smiles": "N#Cc1cc([N+](=O)[O-])c(-n2nnc3ccccc32)c([N+](=O)[O-])c1", "Potency": "22.4 µM (active)"}
{"smiles": "COC(=O)c1cc(S(=O)(=O)NCC2CCN(Cc3cc(C)ccc3C)CC2)cn1C", "Potency": "inactive"}
{"smiles": "CC(C)(C)C(=O)/C(=C/c1ccncc1)n1cncn1", "Potency": "20 µM (active)"}
{"smiles": "CCCOC(=O)c1ccc(Oc2coc3c(CN(CC)CC)c(O)ccc3c2=O)cc1", "Potency": "inactive"}
{"smiles": "COc1ccc(-c2ccc3c(N)c(C(=O)Nc4cc(F)ccc4C)sc3n2)cc1", "Potency": "inactive"}
{"smiles": "Brc1ccc(-c2nnc3sc(CNCc4ccc5c(c4)OCO5)cn23)cc1", "Potency": "inactive"}
{"smiles": "Cc1cc(C)c2ccc(N)nc2c1O", "Potency": "39.8 µM (active)"}
{"smiles": "Nc1nc2nccc(-c3cccnc3)n2n1", "Potency": "inactive"}
{"smiles": "CC(CCc1ccco1)NC(=O)Cn1ncc2c(=O)oc3ccccc3c21", "note": "(stereo unspecified)", "Potency": "inactive"}
{"smiles": "CCN1CCN(Cc2ccc(NC(=O)c3ccc(C)c(NC(=O)c4cncc(-c5cccs5)c4)c3)cc2C(F)(F)F)CC1", "Potency": "20 µM (active)"}
{"smiles": "CSC1=NN(c2ccccc2)CN(c2ccccc2)N1C", "Potency": "inactive"}
{"smiles": "COc1ccc(OC)c(CN2CCN(Cc3cc(=O)oc4cc(O)ccc34)CC2)c1", "Potency": "inactive"}
{"smiles": "O=C(CSc1ccc(-c2cccs2)nn1)Nc1ccccc1F", "Potency": "inactive"}
{"smiles": "CC(C)C[C@H](NC(=O)c1[nH]cnc1C(=O)Nc1ccc(CNC(=O)OC(C)(C)C)cc1)C(=O)OC(C)(C)C", "Potency": "28.2 µM (active)"}
{"smiles": "C#CCOCCOCCOCCNc1nc(N2CCOCC2)nc(N2CCN(C(=O)[C@H]([C@@H](C)CC)n3cc([C@@H](N)Cc4ccc(O)cc4)nn3)CC2)n1", "Potency": "35.5 µM (active)"}
{"smiles": "Cc1ccc2nc3c(cc(C(=O)NCCCn4ccnc4)n3C)c(=O)n2c1", "Potency": "inactive"}
{"smiles": "COc1ccc(/C=C2/SC(=S)N(CCCC(=O)N3CCN(C)CC3)C2=O)cc1", "Potency": "17.8 µM (active)"}
{"smiles": "O=C(c1ccc([N+](=O)[O-])cc1)N1CCC(n2nnc3cc(F)ccc32)CC1", "Potency": "inactive"}
{"smiles": "CC1=CN2C(=N)/C(=C/c3cc(Cl)c(O)c(Cl)c3)C(=O)N=C2S1", "Potency": "inactive"}
{"smiles": "CC(=O)c1ccc(/N=c2\\scc(C)n2C(C)C)cc1", "Potency": "inactive"}
{"smiles": "COCCN=C(S)N1CCN(c2cccc(C(F)(F)F)c2)CC1", "Potency": "inactive"}
{"smiles": "c1ccc(-c2cn3c(n2)CCc2ccc4cccnc4c2-3)cc1", "Potency": "39.8 µM (active)"}
{"smiles": "CC(=O)c1cccc(S(=O)(=O)N2CCC(C(=O)Nc3cccc(C(=O)NC4CC4)c3)CC2)c1", "Potency": "inactive"}
{"smiles": "CCN(C(=O)CSc1nc2n[nH]c(C)c2c(=N)n1-c1cccc(OC)c1)c1cccc(C)c1", "Potency": "22.4 µM (active)"}
{"smiles": "Cc1cccc(CC(=O)NC2CCN(C)CC2)c1", "Potency": "inactive"}
{"smiles": "O=C(c1ccc(F)cc1)C1CCN(Cc2ccccc2)CC1", "Potency": "inactive"}
{"smiles": "COC(=O)[C@]12CCCCC=C1N(Cc1cccc3ccccc13)C(=O)[C@H](CC(=O)N1CCN(C(=O)c3ccco3)CC1)C2", "Potency": "22.4 µM (active)"}
{"smiles": "N#Cc1c(N)n(-c2ccc(C(=O)O)cc2)c2nc3ccccc3nc12", "Potency": "inactive"}
{"smiles": "CCCN1CNc2c(c(=O)[nH]c(=S)n2CCc2ccccc2)C1", "Potency": "inactive"}
{"smiles": "CCOC(=O)c1c(C)oc2c1c(C(c1ccccc1)N1CCOCC1)c(O)c1ccccc12", "note": "(stereo unspecified)", "Potency": "39.8 µM (active)"}
{"smiles": "CCCCNc1c(N)n(CCC)c(=O)[nH]c1=O", "Potency": "inactive"}
{"smiles": "CC1(C(=O)Nc2cccc3cccnc23)CCN1Cc1ccc(-c2ccccc2)o1", "note": "(stereo unspecified)", "Potency": "6.31 µM (active)"}
{"smiles": "COc1ccc2c(C#N)c3ccccn3c2c1", "Potency": "inactive"}
{"smiles": "COc1cc(/C=C/C(=O)OCC(=O)N2CCC(Cc3ccccc3)CC2)ccc1O", "Potency": "inactive"}
{"smiles": "Cc1ccc2[nH]c3c(c2c1)CN(C(=O)CN1CCCCC1)CC3", "Potency": "inactive"}
{"smiles": "CCCCn1nc(NC(=O)c2cccs2)c2cc3cc(OC)ccc3nc21", "Potency": "inactive"}
{"smiles": "COC(=O)c1ccc(CSc2cc(C)c3cccc(C)c3n2)o1", "Potency": "inactive"}
{"smiles": "COc1ccc(-n2nc(C(=O)NCC(=O)Nc3ccc(F)cc3)c3ccccc3c2=O)cc1", "Potency": "inactive"}
{"smiles": "CCN(C(=O)COc1cccc2cccnc12)C1CCS(=O)(=O)C1", "note": "(stereo unspecified)", "Potency": "inactive"}
{"smiles": "CCOC(=O)c1cc2c(=O)n3ccccc3nc2n(Cc2ccco2)/c1=N\\C(=O)c1cccc(F)c1", "Potency": "inactive"}
{"smiles": "Nc1cc([N+](=O)[O-])ccc1Nc1ccc(O)cc1", "Potency": "44.7 µM (active)"}
{"smiles": "CCCc1c(C(=O)N/N=C/c2ccc(OCc3ccc(F)cc3)cc2)nnn1-c1nonc1N", "Potency": "inactive"}
{"smiles": "CN(Cc1ccsc1)C(=O)CCc1nnc(CCCc2ccccc2)o1", "Potency": "inactive"}
{"smiles": "COc1ccc(Br)cc1C(C[N+](=O)[O-])c1c(N)n(C)c(=O)n(C)c1=O", "note": "(stereo unspecified)", "Potency": "17.8 µM (active)"}
{"smiles": "COCCN(Cc1ccccc1)C(=O)c1ccc(C(=O)c2ccccc2)cc1", "Potency": "inactive"}
{"smiles": "CN(Cc1cn(C)nc1-c1ccc(Oc2ccccc2)cc1)Cc1cnc2ccccn12", "Potency": "35.5 µM (active)"}
{"smiles": "COc1cccc(C2CN(c3ccc(F)cc3F)N=C2c2cccs2)c1OC", "note": "(stereo unspecified)", "Potency": "inactive"}
{"smiles": "Cc1ccc(O)c(-c2cc(-c3ccccc3[N+](=O)[O-])[nH]n2)c1", "Potency": "8.91 µM (active)"}
{"smiles": "Cn1/c(=N/N=C/c2ccccn2)sc2ccccc21", "Potency": "inactive"}
{"smiles": "COc1ccc(/C=C/C(=O)Oc2ccc(/C=N/NC(=O)c3ccccc3)cc2)cc1OC", "Potency": "31.6 µM (active)"}
{"smiles": "O=C(NP(=O)(N1CCOCC1)N1CCOCC1)C1=C(N2CCOCC2)/C(=C\\c2ccccc2)CC1", "Potency": "inactive"}
{"smiles": "C=C(C)CSc1cc(C)c(C#N)c2nc3ccccc3n12", "Potency": "inactive"}
{"smiles": "Cc1ccc2c(Cl)cc(Cl)c(OCC(=O)O)c2n1", "Potency": "inactive"}
{"smiles": "COc1ccc2cc3cc(C(=O)Nc4ccc5c(c4)OCO5)oc3nc2c1", "Potency": "22.4 µM (active)"}
{"smiles": "CCc1ccc(NC(=O)N(Cc2cn(CC)c3ccccc23)C2CCCCC2)cc1", "Potency": "35.5 µM (active)"}
{"smiles": "COc1ccc2sc(N(CCCN(C)C)C(=O)c3ccc(S(=O)(=O)N4CCCc5ccccc54)cc3)nc2c1", "Potency": "39.8 µM (active)"}
{"smiles": "CCOc1ccc2c(c1)C(N(CCN1CCOCC1)C(=O)Nc1ccccc1)CC(C)(C)O2", "note": "(stereo unspecified)", "Potency": "inactive"}
{"smiles": "Cn1c(C(=O)O)cc2c(=O)n3ccccc3nc21", "Potency": "inactive"}
{"smiles": "CCC(=O)NCCCNc1nc2c(C)cccc2cc1C#N", "Potency": "inactive"}
{"smiles": "CC(C)N(CCNCc1nnc(-c2ccccc2)o1)C(C)C", "Potency": "inactive"}
{"smiles": "CCCc1nn(C)c(C(=O)Nc2cccc(CC)c2)c1Cl", "Potency": "inactive"}
{"smiles": "CCCc1cc(C(=O)Nc2cc(C)on2)no1", "Potency": "inactive"}
{"smiles": "CCOC(=O)N1CCN(Cc2nc3ccc([N+](=O)[O-])cc3c(=O)n2-c2cccc(OC)c2)CC1", "Potency": "inactive"}
{"smiles": "CC1CC(C)CN(C(=O)CCc2ccccc2)C1", "note": "(stereo unspecified)", "Potency": "inactive"}
{"smiles": "Nc1c(C(=O)Nc2ccc(F)cc2)sc2nc(-c3ccco3)ccc12", "Potency": "inactive"}
{"smiles": "Cc1ccc2nc3c(cc(C(=O)NCC4CCCO4)c(=N)n3C3CCCC3)c(=O)n2c1", "note": "(stereo unspecified)", "Potency": "inactive"}
{"smiles": "COc1cccc(/C=N/NC(=O)c2cc3cc([N+](=O)[O-])ccc3s2)c1O", "Potency": "14.1 µM (active)"}
{"smiles": "COc1ccc(N2C(=O)CC(Nc3ccc(C(=O)O)cc3)C2=O)cc1OC", "note": "(stereo unspecified)", "Potency": "inactive"}
{"smiles": "COc1ccc(OC)c(N/C=C/C(=O)c2ccc(OC)c(OC)c2)c1", "Potency": "inactive"}
{"smiles": "CCS(=O)(=O)Nc1cc2c3c(c1)CCC(=O)N3CCC2", "Potency": "inactive"}
{"smiles": "Cc1cccc(C(=O)NCC(=O)OCC(=O)N2CCc3ccccc32)c1", "Potency": "inactive"}
{"smiles": "CC(=O)N1CCc2c(sc3nc(SCC(C)C)n(-c4ccc(C)c(Cl)c4)c(=O)c23)C1", "Potency": "25.1 µM (active)"}
{"smiles": "OC1=C2C(=Nc3ccccc3SC2c2ccc(Cl)c(Cl)c2)c2ccccc21", "note": "(stereo unspecified)", "Potency": "31.6 µM (active)"}
{"smiles": "CCN(CC)c1cc(C)c2cc(NC(=O)/C=C/c3ccccc3Cl)ccc2n1", "Potency": "28.2 µM (active)"}
{"smiles": "CC(C(=O)N1CCOCCOCCOCCOCCOCC1)N1C(=O)c2ccccc2C1=O", "note": "(stereo unspecified)", "Potency": "inactive"}
{"smiles": "CCOCCCn1c(=N)c(C(=O)NCc2cccnc2)cc2c(=O)n3cc(C)ccc3nc21", "Potency": "inactive"}
{"smiles": "Cc1ccnc2nc(C(=O)Nc3nnc(-c4ccccc4)o3)nn12", "Potency": "inactive"}
{"smiles": "COc1cc(OC)cc(-c2sc3ccc(OC)cc3c2C#CC2(N)CCCCC2)c1", "Potency": "39.8 µM (active)"}
{"smiles": "COc1ccc(-c2c(C)c3ccc(O)c(CN4CCN(C)CC4)c3oc2=O)cc1OC", "Potency": "inactive"}
{"smiles": "Nc1cc2c(cc1O)CCCC2", "Potency": "inactive"}
{"smiles": "NC(=O)c1cc2ccc(O)cc2o/c1=N\\Cc1ccccc1", "Potency": "inactive"}
{"smiles": "COc1ccc(C(=O)COC(=O)/C=C/c2ccco2)cc1F", "Potency": "inactive"}
{"smiles": "O=C(O)c1cc2cc(Cl)cc(Cl)c2oc1=O", "Potency": "inactive"}
{"smiles": "Cc1ccc(S(=O)(=O)/N=C2\\C=C(Nc3cccc(C(=O)O)c3)C(=O)c3ccccc32)c(C)c1", "Potency": "28.2 µM (active)"}
{"smiles": "Cc1nn(C(C)C(=O)NCC2CCCO2)c(C)c1[N+](=O)[O-]", "note": "(stereo unspecified)", "Potency": "inactive"}
{"smiles": "CCOc1cc(NC(=O)c2ccccn2)c(OCC)cc1NC(=O)c1ccc(OC)cc1", "Potency": "inactive"}
{"smiles": "Cc1nc2c(ncn2-c2ccccc2)c(=O)n1NC(=O)CN1CCCC1", "Potency": "inactive"}
{"smiles": "Cc1ccc(C)c(NC(=O)c2cc3ccccc3o2)c1", "Potency": "inactive"}
